According to PubChem BioAssay (Tox21):
Inconclusive results are not listed. Active and inactive are the calls of the source. Calls come from the whole dose curve; as a rule, active = well fitted curve in the direction sought with a large enough effect in the repeat runs; inconclusive = weak or mixed curves; inactive = no such curve, though single readings can be large; an effect the other way counts as inactive or inconclusive.

Assays:
[1] = qHTS RealTime-Glo MT Cell Viability Assay in HepG2 cells - 40 hour (AID 1224870); note: nearly all actives have a fitted effect of over 50% in size
In short: (§1)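 HepG2 cells (600/well) mixed with RealTime-Glo MT reagent, settled 5 h at 37 C/5% CO2 before compound addition. Nonlytic NanoLuc luminescence from viable-cell prosubstrate reduction read repeatedly during 40 h treatment at 37 C.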

[2] = A CellTox Green Cytotoxicity Assay to monitor cytotoxicity in HEK293 cells - 40 hour (AID 1224871); note: nearly all actives have a fitted effect of over 45% in size
In short: (§2)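 HEK293 cells, 600/well, were preincubated 5 hours and then exposed to compounds at 37 C for up to 40 hours. A cell-impermeant cyanine dye staining dead-cell DNA was read by fluorescence at 0, 8, 16, 24, 32 and 40 h time points.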

[3] = qHTS RealTime-Glo MT Cell Viability Assay in HEK293 cells - 16 hour (AID 1224872); note: nearly all actives have a fitted effect of over 50% in size; note: potency is the fitted concentration of half-maximal effect
In short: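 Luminescence generated by NanoLuc from substrate produced by living HEK293 cells served as the viability signal. Each value reflects the reading at its stated time point during continuous 40 h compound exposure at 37 C.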

[4] = qHTS RealTime-Glo MT Cell Viability Assay in HEK293 cells - 40 hour (AID 1224874); conditions: RealTime-Glo luminescence; max response: stronger effect = lower value; note: nearly all actives have a fitted effect of over 50% in size; note: potency is the fitted concentration of half-maximal effect
In short: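 600 cells/well were plated with the nonlytic NanoLuc/prosubstrate reagent, pre-incubated 5 h, then given 23 nL of compound in DMSO. Incubation at 37 C for 40 h, with luminescence from viable-cell-reduced substrate read repeatedly from 0 h.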

[5] = A CellTox Green Cytotoxicity Assay to monitor cytotoxicity in HEK293 cells - 24 hour (AID 1224875); note: series mostly up to about 77 µM; nearly all actives have a fitted effect of over 45% in size
In short: as §2

[6] = A CellTox Green Cytotoxicity Assay to monitor cytotoxicity in HepG2 cells - 16 hour (AID 1224876); note: nearly all actives have a fitted effect of over 45% in size
In short: (§3)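 HepG2 cells, 600/well, preincubated 5 h with CellTox Green dye, then exposed to Tox21 compounds in DMSO at 37 C for up to 40 h. Dead-cell DNA fluorescence read at the indicated time point.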

[7] = qHTS RealTime-Glo MT Cell Viability Assay in HepG2 cells - 32 hour (AID 1224877); note: nearly all actives have a fitted effect of over 55% in size
In short: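 Tox21 10K library screened in qHTS format on HepG2 cells carrying RealTime-Glo reagents. Compounds were added after a 5 h preincubation, and the luminescent signal from continuous culture was measured repeatedly during 40 h treatment.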

[8] = A CellTox Green Cytotoxicity Assay to monitor cytotoxicity in HepG2 cells - 40 hour (AID 1224879); note: nearly all actives have a fitted effect of over 40% in size; note: potency is the fitted concentration of half-maximal effect
In short: as §3

[9] = A CellTox Green Cytotoxicity Assay to monitor cytotoxicity in HepG2 cells - 24 hour (AID 1224878); note: nearly all actives have a fitted effect of over 45% in size
In short: as §3

[10] = qHTS RealTime-Glo MT Cell Viability Assay in HepG2 cells - 8 hour (AID 1224873); note: nearly all actives have a fitted effect of over 55% in size
In short: as §1
% is set by controls: 0 for no effect and ±100 for the full control effect.

CC(=O)/C=C/C1C(C)=CCC(C)C1(C)C (centres undefined)
inactive: outcome [1] | Potency [2] | Potency [3] | max response [4] 1.21% | outcome [5] | outcome [6] | outcome [7] | Potency [8]

CC(C)(C)OC(=O)c1ccc(O)cc1
inactive: outcome [1] | Potency [2] | Potency [3] | max response [4] -26.7% | outcome [5] | outcome [6] | outcome [7]

C[C@H](N)[C@H](O)c1cccc(O)c1
inactive: outcome [1] | Potency [2] | Potency [3] | max response [4] -0.629% | outcome [5] | outcome [6] | outcome [7] | outcome [9] | Potency [8]

COc1ccc2c(c1OC)C(=O)O[C@@H]2[C@H]1c2c(cc3c(c2OC)OCO3)CCN1C
inactive: outcome [1] | Potency [2] | Potency [3] | outcome [10] | outcome [6] | outcome [7]

CCCCCCCCCCl
inactive: outcome [1] | Potency [2] | Potency [3] | outcome [10] | max response [4] -0.474% | outcome [6] | outcome [9] | Potency [8]

NS(=O)(=O)c1ccc(NC(=O)CCC(=O)O)cc1
inactive: outcome [1] | Potency [2] | Potency [3] | outcome [10] | max response [4] 3.03% | outcome [6] | outcome [9] | Potency [8]

Cc1ccccc1C(=O)Nc1ccc(C(=O)N2CCCC(N(C)C)c3ccccc32)cc1 (centres undefined)
inactive: outcome [1] | Potency [2] | Potency [3] | outcome [10] | outcome [5] | outcome [6]
active: Potency [8] 6.74 µM

CC(C)OC(=O)CCCCC(=O)OC(C)C
inactive: outcome [1] | Potency [2] | Potency [3] | max response [4] 13.3% | outcome [5] | outcome [6] | outcome [7] | outcome [9] | Potency [8]

O=C(/N=N/C(=O)OCc1ccccc1)OCc1ccccc1
inactive: outcome [1] | Potency [2] | Potency [3] | max response [4] -13.7% | outcome [5] | outcome [6] | outcome [7] | outcome [9] | Potency [8]

C=CCCCCCCCCCCCC
inactive: outcome [1] | Potency [2] | Potency [3] | max response [4] -0.0097% | outcome [5] | outcome [6] | outcome [7] | outcome [9] | Potency [8]

CCN(CC)CC(=O)Nc1c(C)cccc1C
active: Potency [3] 10.7 µM
inactive: outcome [1] | Potency [2] | outcome [10] | outcome [5] | outcome [6] | outcome [7] | outcome [9] | Potency [8]

COc1ccc(-c2cc(=O)c3c(O)cc(O[C@@H]4O[C@H](CO[C@@H]5O[C@@H](C)[C@H](O)[C@@H](O)[C@H]5O)[C@@H](O)[C@H](O)[C@H]4O)cc3o2)cc1O
inactive: outcome [1] | Potency [2] | Potency [3] | outcome [10] | max response [4] 1.76% | outcome [6] | outcome [9] | Potency [8]

O=C(OCC(COC(=O)c1cccnc1)(COC(=O)c1cccnc1)COC(=O)c1cccnc1)c1cccnc1
inactive: outcome [1] | Potency [2] | Potency [3] | max response [4] 10.7% | outcome [5] | outcome [6] | outcome [7] | outcome [9] | Potency [8]

O=C(CCNNC(=O)c1ccncc1)NCc1ccccc1
inactive: outcome [1] | Potency [2] | Potency [3] | outcome [10] | max response [4] 3.81% | outcome [6] | Potency [8]

Cc1ccccc1N=O
inactive: outcome [1] | Potency [2] | Potency [3] | max response [4] 9.08% | outcome [5] | outcome [6] | outcome [7] | outcome [9] | Potency [8]

COc1ccc(OC)c(Cl)c1
inactive: outcome [1] | Potency [2] | Potency [3] | max response [4] 5.92% | outcome [5] | outcome [6] | outcome [7] | outcome [9] | Potency [8]

CC1COc2ccccc2N1 (centres undefined)
inactive: outcome [1] | Potency [2] | Potency [3] | outcome [10] | outcome [5] | outcome [6] | outcome [7] | Potency [8]

C=CC(OCC)OCC
inactive: outcome [1] | Potency [2] | Potency [3] | outcome [10] | max response [4] 8.05% | outcome [6] | outcome [7] | Potency [8]

O=C(O)CCSSCCC(=O)O
inactive: outcome [1] | Potency [2] | Potency [3] | outcome [10] | max response [4] 7.07% | outcome [6] | outcome [9] | Potency [8]

C=C(C)C(=O)OCCN(CC)CC
inactive: outcome [1] | Potency [2] | Potency [3] | max response [4] 2.31% | outcome [5] | outcome [6] | outcome [7] | outcome [9] | Potency [8]

OCCN(CCO)c1cccc(Cl)c1
inactive: outcome [1] | Potency [2] | Potency [3] | max response [4] 0.212% | outcome [6] | outcome [7] | outcome [9] | Potency [8]

Cc1nc2n(c(=O)c1CCN1CCC(c3noc4cc(F)ccc34)CC1)CCC[C@H]2O
inactive: activity change, negative = cytotoxic [1] 0.984% [at 15.8 µM] | cytotoxicity increase [2] 6.76% [at 15.8 µM] | viability change, negative = cytotoxic [10] -0.0945% [at 15.8 µM] | activity change [5] -3.48% [at 15.8 µM] | cytotoxicity increase [6] -0.968% [at 15.8 µM] | activity change, negative = cytotoxic [7] 0.664% [at 15.8 µM] | cytotoxicity [9] 0.861% [at 15.8 µM] | cytotoxicity increase [8] 0.318% [at 15.8 µM]

CCCOC(=O)C(C)O (centres undefined)
inactive: outcome [1] | Potency [2] | Potency [3] | max response [4] -7.32% | outcome [5] | outcome [6] | outcome [7] | Potency [8]

O=C(Nc1ccc(Cl)c(Cl)c1)C1CC1
active: Potency [3] 9.52 µM | Potency [4] 8.49 µM
inactive: outcome [1] | Potency [2] | outcome [6] | outcome [7] | outcome [9] | Potency [8]

NC(CO)C(=O)NNCc1ccc(O)c(O)c1O (centres undefined)
inactive: outcome [1] | Potency [2] | Potency [3] | max response [4] 2.85% | outcome [6] | outcome [7] | outcome [9] | Potency [8]
